Here are results for eight compounds from PubChem BioAssay (NCI).

Common to all, as to experiment: NCI-60 one-dose screen, 48 h (100 = growth as untreated, 0 = no growth, -100 = all killed)
Assay [1] concerns HCT-15 colon. The following applies: 10 µM unless noted.
The subject of assay [2] is HT29 colon. The following applies: 10 µM unless noted.
For assay [3], the system named is SNB-75 CNS. The following applies: 10 µM unless noted.
Assay [4] has as its system SNB-19 CNS. The following applies: 10 µM unless noted.
Assay [5] deals with U251 CNS. The following applies: 10 µM unless noted.
Assay [6] concerns PC-3 prostate. The following applies: 10 µM unless noted.
Assay [7] has as its system SK-MEL-5 melanoma. The following applies: 10 µM unless noted.
Assay [8] has as its system UACC-62 melanoma. The following applies: 10 µM unless noted.
Assay [9] concerns SK-MEL-28 melanoma. The following applies: 10 µM unless noted.
The test system of assay [10] is EKVX NSCLC. The following applies: 10 µM unless noted.
Assay [11] deals with SN12C renal. The following applies: 10 µM unless noted.
The test system of assay [12] is UO-31 renal. The following applies: 10 µM unless noted.
Assay [13] relates to TK-10 renal. The following applies: 10 µM unless noted.
For assay [14], the system named is ACHN renal. The following applies: 10 µM unless noted.
Assay [15] relates to CAKI-1 renal. The following applies: 10 µM.
Assay [16] concerns A498 renal. The following applies: 10 µM unless noted.
The test system of assay [17] is CCRF-CEM leukemia. The following applies: 10 µM unless noted.
Assay [18] concerns SK-MEL-2 melanoma. The following applies: 10 µM unless noted.
Assay [19] has as its system MOLT-4 leukemia. The following applies: 10 µM unless noted.
Assay [20] deals with LOX IMVI melanoma. The following applies: 10 µM unless noted.

Compounds without any hit were thinned out: in the full panel of roughly 83,000, 20% have a hit.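 A percent growth of 40 corresponds to 60% growth inhibition; 0 means no net growth; -100 means all cells died. Active threshold: below 10.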 Unmarked numbers belong to inactive results. Active and inactive are the calls of the source.

Regarding `COCCOc1ccc(-c2csc(NC(C)=O)n2)cc1NS(=O)(=O)c1cccc2c(N(C)C)cccc12`, the growth in assay [1] was 94.5%; in assay [2], 89.3%; in assay [3], 94.2%; in assay [4], 71%; in [5] it was 99.5%; in [6], 68.5%. For the same compound, the growth was 78.8% in assay [7]; 60.8% in [8]; 83.1% in assay [9]; 85.2% in [10]; 79.8% in assay [11]; 64.2% in [12]. The growth was -21.2% (active) in assay [13]; 72% in [14]; 71.3% in [15]; 74.8% in assay [16]; 105% in assay [17].
Turning to `COC1=C(c2ccccc2)C(=O)C(OC)=C(c2ccccc2)C1=O`, the growth in assay [1] is 97.6%; in assay [2], 95%; in assay [3], 56%; in assay [4] it was 101%; in assay [5] it was 91.6%; in assay [6], 96.2%. Further, the growth is 103% in assay [7]; 97.1% in [8]; 117% in assay [9]; 101% in [18]; 99% in [10]; 102% in [11]. In addition, the growth was 89.8% in assay [12]; 107% in assay [13]; 117% in assay [14]; 89.7% in [16]; 10.9% in assay [17]; -7.74% (active) in assay [19].
Consider `CCNC(=O)Oc1ccc(/C(=C(/C)c2ccc(Cl)cc2)c2ccc(OCCN3CCCC3)cc2)cc1`, for which the growth in assay [1] is 60.5%; in [2] it was 19.6%; in assay [3] it was 85.7%; in assay [4], 81.6%; in assay [5], 60.1%; in assay [6], 82.4%. In addition, the growth in [7] was 86.3%; in assay [8], 98.3%; in assay [9], 89%; in [18] it was 104%; in [10], 80.2%; in [11] it was 75.4%. Also, the growth is 65.8% in assay [12]; 97.6% in assay [13]; 95% in assay [14]; 85.7% in assay [15]; 58.6% in assay [19].
Consider `COc1ccc([C@H]2c3[nH]c4ccccc4c3C[C@@H]3C(=O)N(C4CCN(Cc5ccccc5)CC4)CC(=O)N23)c(OC)c1`, for which the growth is 48.3% in assay [1]; 43.1% in assay [2]; 83.1% in [3]; 83.1% in assay [4]; 75.8% in assay [5]; 48.1% in [6]. Besides, the growth in assay [7] was 73.7%; in [20], 58.7%; in assay [9], 85.1%; in assay [18] it was 103%; in [10] it was 64.5%; in assay [11] it was 75.6%. Moreover, the growth in assay [12] is 42.6%; in assay [13] it was 103%; in assay [14] it was 76%; in assay [15], 56.4%; in assay [16] it was 93.8%; in assay [17], 61.8%. The growth in assay [19] is 45.1%.
Consider `Cc1ccc(-n2cc(/C=C/C(=O)c3ccc(S(C)(=O)=O)cc3)c(-c3ccc(S(C)(=O)=O)cc3)n2)cc1`, for which the growth was 37.6% in [1]; 70.5% in assay [2]; 102% in assay [3]; 89.8% in assay [4]; 95.6% in [5]; 86.6% in [6]. For the same compound, the growth in assay [7] is 94.4%; in assay [20] it was 74.5%; in [9], 92.9%; in assay [18], 107%; in assay [10], 93.2%; in assay [11], 89.7%. For the same compound, the growth in assay [12] is 85.5%; in [13], 127%; in assay [14], 93.3%; in [15], 89.2%; in assay [16], 84.6%; in assay [17], 77.5%. In [19], the growth was 71.9%.
As to `CC(c1ccccc1)N1C(=O)/C(=C/c2csc(C#N)n2)SC1=S` (stereo not given), the growth in assay [1] is 76.1%; in [2], 106%; in assay [3], 85.4%; in [4], 93.7%; in assay [5] it was 94.1%; in [6] it was 90.5%. Further, the growth in assay [7] was 96.9%; in assay [20], 39.8%; in assay [9], 93.5%; in assay [18], 96.2%; in [10], 98.5%; in assay [11], 93.3%. Besides, the growth in assay [12] was 64.8%; in assay [13] it was 119%; in [14], 87%; in [15] it was 84.9%; in assay [17], 10.5%; in assay [19] it was 36.5%.
`Cc1ccc(NC(=O)c2ccc(CN3CCN(C)CC3)c(I)c2)cc1Oc1ccc(-c2[nH]nc3ncnc(N)c23)cc1`: the growth is -54.1% (active) in [1]; -71.1% (active) in [2]; 100% in [3]; 96.5% in assay [4]; -59.8% (active) in [5]; 75.2% in [6]. Also, the growth is 62.6% in assay [7]; -86.5% (active) in assay [20]; -84.6% (active) in assay [9]; 86.4% in [18]; 100% in [10]; 90% in assay [11]. Further, the growth in [12] is 75.8%; in [13] it was 114%; in assay [14], 76.9%; in assay [15], 89.9%; in [16], 103%; in [17], 3.41% (active). The growth in assay [19] is 11.3%.
In the case of `CN(C)C(=O)C1=NC(CO)C(=O)N(c2ccc(Cl)cc2)N1` (stereo not given), the growth in assay [1] is 102%; in assay [2], 102%; in [3] it was 105%; in assay [4], 102%; in assay [5] it was 101%; in assay [6], 90.8%. The growth was 102% in assay [7]; 96.6% in assay [8]; 107% in assay [9]; 99% in assay [18]; 99.5% in assay [10]; 105% in assay [11]. Besides, the growth was 82.5% in assay [12]; 91.1% in assay [13]; 101% in assay [14]; 92% in assay [15]; 104% in assay [17]; 103% in assay [19].
